Records with an inconclusive call do not appear. Entries that show only a call come without a potency. The source made the active and inactive calls. The call rests on the fitted dose curve; in most records, active means well fitted cell-killing curve with a large enough effect; inconclusive means small, poorly fitted or top-dose-only effect, or effect the other way; inactive means no such curve, though single readings can be large or run the other way. Bridge positions count the residues as written; N and C are the ends. Square brackets hold non-standard residues; d marks the D form. Peptide text beside a SMILES is read from it. * marks the point of attachment. ξ: configuration not given here. Octanoyl(6-Me) = CCC(C)CCCCC(=O)*; ξThr(3R) = C[C@@H](O)C(N)C(=O)O; dDab = NCC[C@@H](N)C(=O)O; Dab = NCC[C@H](N)C(=O)O
Potency means the concentration at half of the fitted maximal effect.

The nature of this assay: Quantitative highthroughput screen to assess conditional lethalithy of NOMO1 cells grown in Human Plasma-Like Medium with dialyzed fetal bovine serum (HPLM+ds) (AID 1963878). Further: nearly all actives have a fitted effect of over 35% in size. Particulars: NOMO1 AML cells in HPLM+ds, CellTiter-Glo viability, 48 h; series mostly up to 45.8 µM. The essentials:
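Each medium arm—HPLM with 10% dialyzed FBS, or RPMI1640 with 5 mM glucose and 10% untreated or dialyzed FBS—was screened against an 11-point, 3-fold compound titration for 48 h at 37 °C, with CellTiter-Glo luminescence as endpoint.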
For orientation: Cellular ATP, detected with luciferase, serves as a proxy for viable cell number.
`Cc1ccn(-c2ccc(-c3ncco3)cc2)c(=O)c1-c1ccc2nc(N)ncc2c1`: the Potency entry was “inactive”.
In the case of `c1cc(OCCN2CCCCC2)cc(-c2n[nH]c3ccc(-c4ncn[nH]4)cc23)c1`, the Potency entry was “inactive”.
Then `NC(=O)c1cccc(-c2cc(Nc3ccc(OC(F)(F)F)cc3)ncn2)c1`, with “inactive”; and `O=C(O)C1CCCN(CCC=C(c2ccccc2)c2ccccc2)C1` (stereo not given), with “inactive”; and `CCC(C)CCCCC(=O)N[C@@H](CCN)C(=O)NC(C(=O)N[C@H](CCN)C(=O)N[C@@H]1CCNC(=O)C([C@@H](C)O)NC(=O)[C@@H](CCN)NC(=O)[C@@H](CCN)NC(=O)[C@@H](CC(C)C)NC(=O)[C@H](Cc2ccccc2)NC(=O)[C@H](CCN)NC1=O)[C@@H](C)O` (stereo partly drawn) ({Octanoyl(6-Me)}-[Dab][ξThr(3R)][dDab][dDab][Dab]F[dL][dDab][dDab][ξThr(3R)]; lactam 4-C), with “inactive”.
The value for `Clc1ccc(C(Cn2ccnc2)OCc2c(Cl)cccc2Cl)c(Cl)c1` (stereo not given) was “inactive”.
The value for `Cc1cc(CN2CCN(c3c(Br)cnc4nc(-c5ccc(N6CCN(C)CC6)cc5)[nH]c34)CC2)no1` was 16.6 µM (active).
Take `COc1c(N2CCNC(C)C2)c(F)cc2c(=O)c(C(=O)O)cn(C3CC3)c12` (stereo not given): the Potency entry was “inactive”.
Then `CCn1c(-c2nonc2N)nc2cnc(Oc3cccc(NC(=O)c4ccc(OCCN5CCOCC5)cc4)c3)cc21`, with “inactive”; and `COC(=O)[C@H](CCCN=C(N)N)NS(=O)(=O)c1ccc(C)cc1`, with 6.62 µM (active).
The value for `COc1ccc2cc(-c3nc(-c4ccc(S(C)=O)cc4)[nH]c3-c3ccncc3)ccc2c1` (stereo not given) was “inactive”.
Then `CN(C)Cc1ccc(-c2nc3cccc4c3n2CCNC4=O)cc1`, with “inactive”; and `CC(C)(C)C(=O)OCOP(=O)(COCCn1cnc2c(N)ncnc21)OCOC(=O)C(C)(C)C`, with 1.18 µM (active); and `CCS(=O)(=O)c1cccc(-c2cc(C(=O)NC3CCN(C)CC3)c(C)c3[nH]c4ncc(C)cc4c23)c1`, with 6.62 µM (active).
With `O=C(Nc1cccc(Cl)c1)Nc1ncc(CCNc2ncnc3ccsc23)s1`, the Potency is 0.105 µM (active).
The value for `COc1ccccc1OCCNCC(O)COc1cccc2[nH]c3ccccc3c12` (stereo not given) was “inactive”; that for `NCCc1ccc(O)c(O)c1` was 9.35 µM (active).
Then `Cc1ccccc1-n1c(Cn2nc(-c3cccc(O)c3)c3c(N)ncnc32)nc2cccc(C)c2c1=O`, with 1.66 µM (active).
Then `NC1CCC(N[C@@H]2C[C@H]2c2ccccc2)CC1` (stereo not given in full), with “inactive”.
Regarding `C[C@@H](NC(=O)c1ncnc(N)c1Cl)c1ncc(C(=O)Nc2cc(C(F)(F)F)c(Cl)cn2)s1`, the Potency is 16.6 µM (active).
The value for `C[C@H](CCC(=O)O)[C@H]1CCC2C3C[C@H](O)[C@@H]4C[C@H](O)CC[C@]4(C)C3CC[C@@]21C` (stereo not given in full) was “inactive”; that for `COc1cc2nc(N3CCCN(C)CC3)nc(NC3CCN(Cc4ccccc4)CC3)c2cc1OC` was 5.26 µM (active).
The value for `Clc1ccc2c(c1)C(N1CCNCC1)=Nc1ccccc1O2` was “inactive”.
Take `OCc1ccc(-c2ccc(-c3ccc(CO)s3)o2)s1`: the Potency result was “inactive”.
As for `CN1CCC(=C2c3ccccc3CC(=O)c3sccc32)CC1`, the Potency entry is “inactive”.
